In the library only some 0.85% were active in any assay of this set; here they are far more common.
S-ASM inh = inhibitors of human secretory acid sphingomyelinase | AID 504937 | placental ASM, HMU-PC fluorogenic substrate, 60 min | Potency, µM (series often up to 57.5 µM), for inactives: at the highest dose activity change, negative = inhibition, most hits filed as inhibitors | hit rate 0.006% among 340,000 | P17405; active = well fitted inhibition curve with a large enough effect; inconclusive = small, poorly fitted or top-dose-only effect; inactive = no such curve, though single readings can be large or run the other way; also: potency is read from the fitted curve at half-maximal effect
Target sequence (P17405 47-631 limits assumed): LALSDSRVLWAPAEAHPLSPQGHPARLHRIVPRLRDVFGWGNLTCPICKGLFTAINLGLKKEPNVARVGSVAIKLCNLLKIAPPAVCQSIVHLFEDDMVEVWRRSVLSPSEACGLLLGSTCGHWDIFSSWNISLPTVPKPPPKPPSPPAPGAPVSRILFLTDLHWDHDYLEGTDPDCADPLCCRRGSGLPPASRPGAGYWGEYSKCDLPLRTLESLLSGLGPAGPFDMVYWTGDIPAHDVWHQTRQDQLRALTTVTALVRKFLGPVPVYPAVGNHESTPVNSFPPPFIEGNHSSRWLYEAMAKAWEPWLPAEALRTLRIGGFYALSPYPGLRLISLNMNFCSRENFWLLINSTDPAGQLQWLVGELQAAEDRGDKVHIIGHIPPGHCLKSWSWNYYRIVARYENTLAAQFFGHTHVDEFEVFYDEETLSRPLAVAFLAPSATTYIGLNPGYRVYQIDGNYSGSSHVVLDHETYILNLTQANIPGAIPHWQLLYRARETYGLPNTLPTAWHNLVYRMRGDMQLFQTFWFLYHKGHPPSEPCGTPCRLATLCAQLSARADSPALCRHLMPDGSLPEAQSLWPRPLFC
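Fluorogenic HMU-PC substrate (9 uM final) is turned over by placental ASM in 60 min at 37 C after a 10 min compound preincubation. Reaction ended by alkaline stop (pH 10), with fluorescence read at 386/447 nm.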
TSHR antagonist = antagonists of human thyroid stimulating hormone receptor; P16473; TSHR-expressing cells, TSH-stimulated cAMP HTRF, 2 h; active compounds read low; activity change, negative = inhibition, % at 11.5 µM; hit rate 0.2% among 330,000; AID 504810;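 active = activity change below a set negative limit, meaning inhibition stronger than a set level, cut at about -70% in these data; inconclusive = activity change between two set negative limits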; also: % is scaled to controls: 0 for no effect and ±100 for the full control effect
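Read-out is FRET at 665 nm (cryptate excitation 337 nm) from a cryptate-tagged anti-cAMP antibody, competed by cell cAMP against cAMP-d2. Compounds are tested on freshly harvested TSHR cells challenged with 4nM TSH (EC80) for 2 hours at 37 deg C.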
Chronic BCR inh = chronic active BCR signaling inhibition; ABC-DLBCL IkBa-CBG/CBR reporter, luminescence ratio, 4 h; Potency, µM (series often up to 46.1 µM), without a hit: top-dose activity change, negative = inhibition, usual class: inhibitors; hit rate 0.05% among 340,000; AID 493014; active = well fitted inhibition curve with a large enough effect in the signal ratio, with a control signal flat, not every such curve was filed as active; inconclusive = small, poorly fitted or top-dose-only effect, or effect the other way, or a change in a side signal; the % refers to the signal ratio;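 also: potency is read from the fitted curve at half-maximal effect; plate controls were basal doxycycline-induced cells for no effect and cells given 10 µM MG132 for full effect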
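TMD8 human ABC-DLBCL cells with doxycycline-inducible IκBα–green luciferase fusion and unfused red luciferase, in 0.5% FBS medium; compounds up to 46 uM, 4 h at 37C. Green/red luminescence ratio, filter-overlap corrected, fitted to concentration-response curves.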
Six1-Eya2 blk = blocks human Six1 binding to Eya2 | Q15475+O00167 | AlphaScreen GST-Six1/His-Eya2 binding, biochemical; active compounds read low | activity change, % (concentration not given with the values) | hit rate 0.56% among 360,000; also: % is scaled to controls: 0 for no effect and ±100 for the full control effect
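Six1/Eya2 binding was read as AlphaScreen signal after compounds were pinned into GST-Six1 plus His-tagged Eya2 (5X stock 250/500 nM) in pH 8.0 Tris/NaCl/TCEP buffer, beads added, then incubated 1 h, 37 C, dark.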
CtBP-E1A inh = CtBP/E1A binding inhibition; AlphaScreen GST-E1A/His-CtBP binding, 1536-well; active compounds read low; activity change, % (test concentration not listed); hit rate 0.49% among 340,000; AID 651724; also: % is scaled to controls: 0 for no effect and ±100 for the full control effect
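Homogeneous bead-based format: GST-tagged E1A captured on glutathione donor beads, His-tagged CtBP on nickel acceptor beads; compounds precede bead addition by 2 h at 37 °C.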
Starred values were filed as active, the others as inactive; i = inactive; ? = inconclusive; · = not tested or not shown; [ ] = dose if it differs, or a comment. Rule as the data show it, unless noted: active = activity change below about -65%; inconclusive = mostly about -30% to -63%; inactive = weaker than that.

SMILES	S-ASM inh	TSHR antagonist	Chronic BCR inh	Six1-Eya2 blk	CtBP-E1A inh
Cn1c(=O)c2c(nc(N/N=C/c3c(O)n(C4CCCCC4)c(=S)[nH]c3=O)n2C)n(C)c1=O	-2%	-15	18%	-81*	?
Cn1c(O)c(/C=N/NC(=O)c2ccncc2)c(=O)[nH]c1=S	133%	12	?	-14	·
CN1/C(=C\C=C\C2=[N+](C)c3ccc4ccccc4c3C2(C)C)C(C)(C)c2ccccc21	·	-93*	?	·	·
CCCCC(=O)N/N=C/c1c(O)n(CC)c(=S)[nH]c1=O	-3%	-4	2%	-78*	0
S=c1[nH]nc(-c2cc(-c3ccccc3)n[nH]2)n1/N=C/C(Br)=C/c1ccccc1	-13%	-13	?	-26	-10
COc1ccc(OC)c(N2C(=O)/C(=C/c3ccco3)C(=O)NC2=S)c1	-16%	-1	3%	-71*	-10
CCCCn1c(O)c(/C=N/NC(=O)c2ccncc2)c(=O)[nH]c1=S	81%	12	-2%	-85*	-29
Cc1cc(=O)oc2c(C)c(OC3CCCCC3=O)ccc12 (configuration not stated)	59%	-8	-4%	5	4
COc1ccc(N/N=C/c2c(O)n(-c3cccc(C)c3)c(=O)[nH]c2=O)cc1	1%	11	1%	-13	-8
Cc1ccccc1-n1c(O)c(/C=N/Nc2nc3c(c(=O)n(C)c(=O)n3C)n2C)c(=O)[nH]c1=S	-2%	-8	?	-68*	-78*
CCC(C)c1ccc(NC(=O)Nc2cccnc2)cc1 (configuration not stated)	-4%	0	?	0	-11
CCCCc1ccc(C(=O)O)nc1	3%	?	-9%	-87*	-68*
O=C(COc1ccc2c(c1)OCO2)Nc1cccc(F)c1	2%[11.5 µM]	-9	?	2	-1
COCCn1c(O)c(/C=N/NC(=O)CSC(=S)N2CCCC2)c(=O)[nH]c1=S	-1%	61	-4%	?	-76*
CNc1cc(Cl)c2nonc2c1[N+](=O)[O-]	-1%	-89*	?	-28	-18
Cc1c(N=Nc2c(O)n(-c3ccc(Br)cc3)c(=O)[nH]c2=O)c(=O)n(-c2ccccc2)n1C	-8%	0	-12%	-92*	-94*
CNc1ccc2oc(C[C@H]3O[C@@]4(CC[C@H]3C)O[C@H]([C@H](C)C(=O)c3ccc[nH]3)[C@H](C)C[C@H]4C)nc2c1C(=O)O	i	-90*	-1%	-8	-13
Nc1ccc(CC(N)c2csc(Nc3ncccn3)n2)cc1 (configuration not stated)	·	·	·	-67*	-75*
COc1ccc(OC)c(C2=NS(=O)(=O)N(C)C(C(=O)Nc3ccc(F)cc3F)=C2)c1	-8%	-9	?	-11	-12
CC1CN(C(=S)Nc2cccc(Cl)c2)CC(C)O1 (configuration not stated)	2%	11	?	1	5
COC(=O)C1=C(c2ccc(-c3ccccc3)c(F)c2)C[C@@H]2CC[C@H]1N2C(=O)NCCOc1ccccc1	-12%	-89*	?	-5	?
Oc1c(Cl)cc(Cl)cc1CN1CCN(Cc2ccccc2)CC1	2%	5	4%	-73*	-6
Cc1c(N=Nc2c(O)[nH]c(=O)[nH]c2=O)c(=O)n(-c2ccccc2)n1C	-1%	-7	3%	-91*	·
CCOc1cc(/C=N/NC(=O)c2ccc(N(C)S(=O)(=O)c3ccccc3)cc2)ccc1OC	-3%	13	?	?	-5
C/C(=N\NC(=O)c1ccc2ccccc2c1)c1cccs1	1%	0	?	8	3
COc1ccccc1C1c2[nH]c3ccccc3c2C[C@H]2C(=O)N(C3CCN(Cc4ccccc4)CC3)CC(=O)N12 (some centres not stated)	-2%	5	?	-9	0
Oc1ccccc1-[n+]1c(-c2ccccc2)cc(-c2ccccc2)cc1-c1ccccc1	-7%	-1	?	-2	-5
CCCCCCC(=O)N/N=C/c1c(O)n(CCCC)c(=S)[nH]c1=O	-2%	-8	17%	?	?
Cc1c(N=Cc2c(O)n(C)c(=O)[nH]c2=O)c(=O)n(-c2ccccc2)n1C	8%	-5	0%	5	·
CCCN(CC(=O)Nc1ccccc1C)C(=O)CCl	8%	6	?	14	-19

Compound activity (PubChem)
